The text below walks through data of ChEMBL document CHEMBL3433997, “St. Jude Leishmania screening dataset” (2016).

For this assay, the target named is Hexose transporter 1 (Plasmodium falciparum) (UniProt O97467). The experiment in a line: ST_JUDE_LEISH: Cytotoxicity at 2uM final concentration against transgenic Leishmania Mexicana promastigotes LmPfHT that are glucose transport deficient and complemented with the Plasmodium falciparum hexose transporter. Activity is measured by DNA content using SYBR green in vitro. It is filed as functional.
With `CC(=O)Oc1ccc(C(=O)Oc2ccccc2C#CC#N)cc1OC(C)=O`, the inhibition – broadly, the change of the read-out against control, counted positive when it falls – stood at 0.93%.

Consider `CC(=O)Nc1nc(C(=O)Nc2ccc(-c3ccc(-c4nc5cccc(C)c5[nH]4)cc3)cc2)cs1`, for which the inhibition was determined as 9.18%.

In the case of `O=C(c1ccc(-c2ccc(-c3nc4cc(C(F)(F)F)ccc4[nH]3)s2)cc1)N1CCN(CCc2ccccc2)CC1`, the inhibition was determined as 3.93%.

In the case of `Cc1cc(=O)c(-c2ccc(Oc3ccc(Cl)cc3Cl)cc2)c(C)[nH]1`, the inhibition was 3.32%.

For `c1ccc(CN2CCC(NCc3ccc(-c4cncc5ccccc45)cc3)CC2)cc1`, the inhibition is -2.18%.

In the case of `COc1ccc(NC(=O)NC2CCN(c3ccnc4cc(Cl)ccc34)CC2)cc1`, the inhibition came out at 1.61%.

`CCCCCCSc1nnc(COc2cccc3ccccc23)n1-c1ccc(OC)cc1`: the inhibition was 12.1%.

On to `CC(=O)c1sc2ccccc2c1O`, for which the inhibition is -1%.

Regarding `CCCN(CC1CC1)c1ncc(-c2cccc(CNCc3ccccc3O)c2)cn1`, the inhibition was -2.3%.

On to `CN(C)C=Nc1ccc(OCCCCCCOc2ccc(N=CN(C)C)cc2)cc1`, for which the inhibition turned out to be 3.26%.

As to `Nc1nc(N)c2c(ccc3c2ccn3Cc2ccc(-c3ccccc3)cc2)n1`, the inhibition worked out at 113%.

As to `O=C(Nc1cc(C(F)(F)F)cc(C(F)(F)F)c1)c1cc(C(F)(F)F)cc(C(F)(F)F)c1`, the inhibition is -0.43%.

With `Cn1cncc1CCCN(Cc1ccc(-c2ccc(C(F)(F)F)cc2)cc1)C(=O)Cn1c(CCc2cccc(F)c2F)cc(=O)c2cccnc21`, the inhibition amounted to 2.54%.

In the case of `CCn1ncc(Cl)c1CN(C)S(=O)(=O)c1ccc2ccccc2c1`, the inhibition was found to be 6.41%.

With `CC(C)N1CCN(C(CN2CCN(CCCOc3ccccc3-c3ccccc3)CC2)c2ccc(F)cc2)CC1` (stereo not given), the inhibition worked out at 5.02%.

Turning to `COc1ccc(-c2cn3c(C(=O)Nc4ccccc4Cl)c(-c4ccccc4)c4c3n2CCCC4)cc1`, the inhibition was determined as 0.92%.

As for `NC(=O)C1CCN(Cc2ccc(-c3ccc(-c4nc5cc(F)ccc5[nH]4)cc3)cc2)CC1`, the inhibition was found to be 12.7%.

For the compound `CC(C)NCc1ccc(-c2cccc(NC(=O)c3cccc(C#N)c3)c2)cc1`, the inhibition stood at 2.38%.

On to `Cc1nc(C)c(CC(=O)Nc2ccc(-c3cccc(-c4nc5cccc(C)c5[nH]4)c3)cc2)s1`, for which the inhibition was determined as 2.89%.

Turning to `COc1ccc(OC)c(-c2ccc(O)c(CNCC(C)c3ccccc3)c2)c1` (stereo not given), the inhibition was -0.62%.

For `Oc1ccc(CN2CCC(N3CCN(CCc4ccccc4)CC3)C(O)C2)cc1Cl` (stereo not given), the inhibition is -0.2%.

Consider `CCc1nc2c(cnn2CC)c(NC2CCOCC2)c1CNC(=O)N1CCOCC1`, for which the inhibition was -1.12%.

Consider `COc1ccc(NC(=O)[C@H](Cc2ccccc2)Nc2cc(C)nc(NCCc3ccccc3)n2)cc1`, for which the inhibition was 6.29%.

Take `Clc1cc(Cl)c2cc(CN[C@H]3CCC[C@@H]3CNc3nc4ccccc4[nH]3)[nH]c2c1`: the inhibition turned out to be 1.94%.

Take `N#Cc1ccc(-c2ccc(C(=O)NCC3CCN(CCN4CCC(c5ccc6c(c5OCC(N)=O)CCCC6)CC4)CC3)cc2)cc1`: the inhibition is -0.09%.

With `COc1ccc2c(=NN=CC=Cc3ccccc3)cc(C)[nH]c2c1`, the inhibition came to 4.29%.

With `O=C(NC1CCN(c2ccnc3cc(Cl)ccc23)C1)c1ccc(C(F)(F)F)cc1` (stereo not given), the inhibition was determined as 3.66%.

For the compound `CCc1nc2c(N)nc(N)nc2nc1-c1ccc(OC)cc1`, the inhibition was determined as 0.84%.

For the compound `CCCCCCCCCc1c(C)[nH]c2ccccc2c1=O`, the inhibition amounted to 2.65%.

With `CCCN(CC1CC1)c1ncc(-c2ccccc2CNCc2ccccc2O)cn1`, the inhibition is 8.72%.

Regarding `Cc1ccccc1C1CCN(C2CCC(NC(=O)/C=C/c3ccc(C(F)(F)F)cc3)CC2)CC1` (stereo not given), the inhibition was 1.57%.

As to `COc1cccc(NC(=O)NC2CCN(c3ccnc(Nc4cc(OC)c(OC)c(OC)c4)n3)C2)c1` (stereo not given), the inhibition was -1.6%.

Consider `O=C(NCCN1CCCCC1)c1cccc(Nc2nccc(Nc3ccc(Oc4ccccc4)cc3)n2)c1`, for which the inhibition is -0.85%.

Consider `Fc1cc(CN2CCCC2)ccc1OCCCN1CCN(c2cccc(Cl)c2Cl)CC1`, for which the inhibition was determined as 5.47%.

With `CC(C)NCc1ccc(-c2ccc(CN3CCCC(c4ccccc4)C3)cc2)c(C(=O)NCC2CCCCC2)c1` (stereo not given), the inhibition is -0.36%.

As for `CC1CN(c2cnn(Cc3ccc(NC(=O)Nc4cccc(C(F)(F)F)c4)cc3)c(=O)c2Cl)CC(C)N1` (stereo not given), the inhibition was 3.35%.

Consider `Cc1ccc(-c2noc(COc3ccccc3C(=O)NC3CCCC3)n2)cc1`, for which the inhibition stood at 6.24%.

For the compound `CCOc1ccc2c(=NN=Cc3cc(OC)c(OC)c(OC)c3)cc(C)[nH]c2c1`, the inhibition is 1.22%.

Turning to `COc1cc2c(cc1S(=O)(=O)c1ccc(NC(=O)Nc3ccc(F)cc3)cc1)CCN(C)CC2`, the inhibition came out at 2.22%.

With `O=[N+]([O-])c1cccc(CNCC2CCN(CCc3ccccc3)CC2)c1`, the inhibition is 1.86%.
